Source: PubChem BioAssay AID1159580 (chemical genetic matrix, 2015)
Hit rate of the full screen: of about 5,500 compounds, about 2,000 (36%) were called active. Inconclusive results (about 18%) are left out. Cut-off read from the data, not from the text of the source: active = normalized growth mostly below about 0.91 (no sharp cut-off); inconclusive = no clear call, values can overlap the other calls; inactive = mostly above about 0.92. The list shows a part of the results.

Test: chemical genetic growth profiling, strain panel (AID 1159580);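 note: tested at 20 µM; growth read once vehicle control cultures reached saturation at 30 °C; 1 = growth at the plate median or of vehicle wells; lower values mean less growth of the strain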
Settings: growth OD

Measured: normalized growth

NC[C@@H]1CC[C@@H](N)[C@@H](O[C@H]2[C@H](O)[C@@H](O[C@H]3O[C@H](CO)[C@@H](O)[C@H](N)[C@H]3O)[C@H](N)C[C@@H]2N)O1
inactive: S. cerevisiae deletion strains, locus YAL013W, strain DEP1, hits give low values 0.987 | S. cerevisiae deletion strains, locus YBR021W, strain FUR4, hits give low values 1.06 | S. cerevisiae deletion strains, locus YBR229C, strain ROT2, hits give low values 0.959 | S. cerevisiae deletion strains, locus YCL029C, strain bik1, hits give low values 0.985 | S. cerevisiae deletion strains, locus YDL035C, strain GPR1, hits give low values 0.995 | S. cerevisiae deletion strains, locus YDL074C, strain BRE1, hits give low values 0.983 | S. cerevisiae deletion strains, locus YDL101C, strain DUN1, hits give low values 0.952 | S. cerevisiae deletion strains, locus YDL134C, strain PPH21, hits give low values 0.993 | S. cerevisiae deletion strains, locus YDL185W, strain tfp1, hits give low values 0.984 | S. cerevisiae deletion strains, locus YDL192W, strain arf1, hits give low values 0.993 | S. cerevisiae deletion strains, locus YDR101C, strain arx1, hits give low values 1 | S. cerevisiae deletion strains, locus YDR150W, strain NUM1, hits give low values 0.986 | S. cerevisiae deletion strains, locus YDR162C, strain NBP2, hits give low values 0.967 | S. cerevisiae deletion strains, locus YDR318W, strain mcm21, hits give low values 1.01 | S. cerevisiae deletion strains, locus YDR388W, hits give low values 1 | S. cerevisiae deletion strains, locus YDR502C, strain sam2, hits give low values 1 | S. cerevisiae deletion strains, locus YEL061C, strain CIN8, hits give low values 0.987 | S. cerevisiae deletion strains, locus YER110C, hits give low values 0.996 | S. cerevisiae deletion strains, locus YER155C, strain BEM2, hits give low values 1 | S. cerevisiae deletion strains, locus YER167W, strain BCK2, hits give low values 0.98 | S. cerevisiae deletion strains, locus YGL078C, strain dbp3, hits give low values 0.994 | S. cerevisiae deletion strains, locus YGL086W, strain mad1, hits give low values 0.995 | S. cerevisiae deletion strains, locus YGL248W, strain PDE1, hits give low values 0.978 | S. cerevisiae deletion strains, locus YGR078C, strain PAC10, hits give low values 0.986 | S. cerevisiae deletion strains, locus YGR135W, strain pre9, hits give low values 0.982 | S. cerevisiae deletion strains, locus YGR229C, strain SMI1, hits give low values 1.01 | S. cerevisiae deletion strains, locus YGR252W, strain gcn5, hits give low values 1.02 | S. cerevisiae deletion strains, locus YHR030C, strain SLT2, hits give low values 0.995 | S. cerevisiae deletion strains, locus YHR079C, strain IRE1 (second series), hits give low values 1 | S. cerevisiae deletion strains, locus YHR094C, strain hxt1, hits give low values 1 | S. cerevisiae deletion strains, locus YHR129C, strain ARP1, hits give low values 0.992 | S. cerevisiae deletion strains, locus YHR200W, strain rpn10, hits give low values 0.988 | S. cerevisiae deletion strains, locus YIL066C, strain RNR3, hits give low values 0.995 | S. cerevisiae deletion strains, locus YIL073C, strain SPO22, hits give low values 0.971 | S. cerevisiae deletion strains, locus YIL125W, strain kgd1, hits give low values 0.993 | S. cerevisiae deletion strains, locus YIR030C, strain dcg1, hits give low values 0.985 | S. cerevisiae deletion strains, locus YJL095W, strain BCK1, hits give low values 0.984 | S. cerevisiae deletion strains, locus YJL134W, strain LCB3, hits give low values 0.978 | S. cerevisiae deletion strains, locus YJL168C, strain set2, hits give low values 0.995 | S. cerevisiae deletion strains, locus YJL187C, strain SWE1 (second series), hits give low values 0.977 | S. cerevisiae deletion strains, locus YJR043C, strain POL32, hits give low values 1.01 | S. cerevisiae deletion strains, locus YJR075W, strain HOC1, hits give low values 0.996 | S. cerevisiae deletion strains, locus YKL009W, strain mrt4, hits give low values 0.974 | S. cerevisiae deletion strains, locus YKL068W, hits give low values 0.996 | S. cerevisiae deletion strains, locus YKL085W, strain MDH1 (second series), hits give low values 0.983 | S. cerevisiae deletion strains, locus YKL085W, strain MDH1, hits give low values 0.983 | S. cerevisiae deletion strains, locus YKL190W, strain CNB1, hits give low values 1 | S. cerevisiae deletion strains, locus YKR001C, strain vps1, hits give low values 0.994 | S. cerevisiae deletion strains, locus YLR039C, strain RIC1, hits give low values 0.938 | S. cerevisiae deletion strains, locus YLR058C, strain SHM2, hits give low values 0.974 | S. cerevisiae deletion strains, locus YLR102C, strain apc9, hits give low values 0.993 | S. cerevisiae deletion strains, locus YLR262C, strain YPT6, hits give low values 0.9 | S. cerevisiae deletion strains, locus YLR268W, strain sec22, hits give low values 0.986 | S. cerevisiae deletion strains, locus YLR330W, strain CHS5, hits give low values 0.981 | S. cerevisiae deletion strains, locus YLR342W, strain FKS1 (second series), hits give low values 1.01 | S. cerevisiae deletion strains, locus YLR371W, strain rom2, hits give low values 1 | S. cerevisiae deletion strains, locus YLR418C, strain cdc73, hits give low values 0.968 | S. cerevisiae deletion strains, locus YML016C, strain PPZ1, hits give low values 0.981 | S. cerevisiae deletion strains, locus YML032C, strain rad52, hits give low values 1 | S. cerevisiae deletion strains, locus YML124C, strain tub3, hits give low values 1.01 | S. cerevisiae deletion strains, locus YMR078C, strain ctf18, hits give low values 1 | S. cerevisiae deletion strains, locus YMR223W, strain ubp8, hits give low values 1.01 | S. cerevisiae deletion strains, locus YMR263W, strain SAP30, hits give low values 0.983 | S. cerevisiae deletion strains, locus YMR307W, strain GAS1, hits give low values 1.13 | S. cerevisiae deletion strains, locus YNL067W, strain RPL9B, hits give low values 0.981 | S. cerevisiae deletion strains, locus YNL128W, strain TEP1, hits give low values 0.98 | S. cerevisiae deletion strains, locus YNL153C, strain GIM3, hits give low values 0.991 | S. cerevisiae deletion strains, locus YNL233W, strain BNI4, hits give low values 0.994 | S. cerevisiae deletion strains, locus YNL250W, strain rad50, hits give low values 0.983 | S. cerevisiae deletion strains, locus YNL271C, strain bni1, hits give low values 1 | S. cerevisiae deletion strains, locus YNL298W, strain CLA4, hits give low values 1.01 | S. cerevisiae deletion strains, locus YNL307C, strain MCK1, hits give low values 0.997 | S. cerevisiae deletion strains, locus YNL322C, strain KRE1, hits give low values 0.987 | S. cerevisiae deletion strains, locus YNR052C, strain pop2, hits give low values 0.953 | S. cerevisiae deletion strains, locus YOL006C, strain TOP1, hits give low values 0.917 | S. cerevisiae deletion strains, locus YOL012C, strain htz1 0.745 | S. cerevisiae deletion strains, locus YOL147C, strain pex11, hits give low values 1.01 | S. cerevisiae deletion strains, locus YOR061W, strain CKA2, hits give low values 0.95 | S. cerevisiae deletion strains, locus YOR069W, strain VPS5, hits give low values 0.996 | S. cerevisiae deletion strains, locus YOR136W, strain idh2, hits give low values 1 | S. cerevisiae deletion strains, locus YOR144C, strain elg1, hits give low values 1 | S. cerevisiae deletion strains, locus YOR184W, strain ser1, hits give low values 1.03 | S. cerevisiae deletion strains, locus YOR316C, strain cot1, hits give low values 0.985 | S. cerevisiae deletion strains, locus YPL055C, strain LGE1, hits give low values 0.984 | S. cerevisiae deletion strains, locus YPL241C, strain CIN2, hits give low values 0.991 | S. cerevisiae deletion strains, locus YPR119W, strain clb2, hits give low values 1 | S. cerevisiae deletion strains, locus YPR141C, strain kar3, hits give low values 0.966 | S. cerevisiae deletion strains, locus YPR163C, strain tif3, hits give low values 1.01 | S. cerevisiae deletion strains, locus YPR167C, strain met16, hits give low values 0.988 | S. cerevisiae deletion strains, strain wtn01, hits give low values 0.987 | S. cerevisiae strains, strain wild type, hits give low values 0.992
